The source of these data is PubChem BioAssay.

Test [1] is described as follows: small molecules captured by biotinylated probe aFSTL3 – biochemical, small-molecule microarray, fluorescence 635/667, stem cell growth factor project, primary screen (AID 1064).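 Further: measures binding of the biotinylated anti-FSTL3 antibody to printed compounds.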 The settings on record: higher = more signal.
Test [2] in a line: binders from COS7 lysate, DM2A8 probe, primary screen, torsin A project, cell lysate, small-molecule microarray, fluorescence 635/667 (AID 1065). The settings on record: higher = more signal, COS7 lysate expressing mutant human TOR1A.
A short description of test [3]: small molecules captured by biotinylated probe aFGF2 – biochemical, small-molecule microarray, fluorescence 635/667, stem cell growth factor project, primary screen (AID 1067).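 Further: measures binding of biotinylated aFGF2 protein to printed compounds on slides; z-score merges feature fluorescence and signal-to-noise across triplicate slides.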 The settings on record: higher = more signal.
Test [4] in a line: small molecules captured by biotinylated probe aFGF10 – biochemical, small-molecule microarray, fluorescence 635/667, stem cell growth factor project, primary screen (AID 1071).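 Further: score merges 667 nm spot intensity and signal to noise from triplicate slides.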 The settings on record: higher = more signal.
In test [5] the target is Neurogenic locus notch homolog protein 2 (Homo sapiens) (UniProt Q04721). The test can be described thus: small molecules binding Notch2 protein – biochemical, small-molecule microarray, 635 nm fluorescence, stem cell growth factors, primary screen (AID 1073). The settings on record: higher = more signal.
The target of test [6] is Pro-neuregulin-1, membrane-bound isoform (Homo sapiens) (UniProt Q02297). Description: small molecules binding neuregulin-1 protein – biochemical, small-molecule microarray, fluorescence 635/667, psychiatric disease protein project, primary screen (AID 1075).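 Further: score combines 667 nm spot fluorescence with signal to noise.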 The settings on record: NRG1 binding, 635 nm fluorescence, higher = more signal.
For test [7], the system named is Neuregulin-1 EGF-like domain. The test can be described thus: small molecules binding NRG1 EGF domain – biochemical, small-molecule microarray, 635 nm fluorescence, primary screen (AID 1081).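 Further: binding of the protein to compounds printed on small-molecule microarray slides.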 The settings on record: higher = more signal.
The nature of test [8]: FRG1 expression reporter modulators in myotubes – cell-based, C2C12 myotubes, firefly/Renilla luciferase, luminescence, FRG1 inhibition for FSHD, primary screen (AID 1084). The settings on record: FRG1 promoter luciferase, higher = more signal, called active from +8 up or from −8 down.
Test [9] can be described thus: small molecules captured by biotinylated probe aFST – biochemical, small-molecule microarray, fluorescence 635/667, stem cell growth factor project, primary screen (AID 1086).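 Further: score merges 667 nm fluorescence with signal-to-noise of each printed compound spot.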 The settings on record: higher = more signal.
A short description of test [10]: binders of probe aHhip on microarray, primary screen, stem cell growth factor project, biochemical, small-molecule microarray, fluorescence 635/667 (AID 1087).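 Further: score merges spot fluorescence at 667nm with spot signal to noise ratio.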 The settings on record: higher = more signal.
For test [11], the system named is PRMT1 (protein arginine N-methyltransferase 1). The test can be described thus: small molecules binding arginine methyltransferase PRMT1 – biochemical, small-molecule microarray, 635 nm fluorescence, primary screen (AID 1088).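 Further: binding of Prmt1 protein to compounds spotted on small-molecule microarray slides.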 The settings on record: higher = more signal.
Test [12] is described as follows: growth effects on S. cerevisiae YJM789 – YJM789 clinical isolate, OD600, 24 h, basal, primary screen (AID 1089).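 Further: growth of clinical yeast isolate S. cerevisiae YJM 789 seeded 1000 cells per well; test concentration not given here.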 The settings on record: higher = more signal, called active from +8 up or from −8 down.
Test [13] can be described thus: S. pombe growth modifiers, basal conditions – strain 972, OD600, 24 h, no modulator, primary screen (AID 1090).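 Further: basal condition with compound alone and no growth modifier present; test concentration not given here.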 The settings on record: S. pombe 972 growth, higher = more signal, called active from +8 up or from −8 down.
Test [14] is described as follows: budding yeast growth modifiers under rapamycin – strain BY4716, OD600, 96 h, primary screen (AID 1091). Further: test concentration not given here. The settings on record: S. cerevisiae BY4716 + rapamycin, higher = more signal, called active from +8 up or from −8 down.
The target in test [15] is Torsin-1A-interacting protein 2 (Homo sapiens) (UniProt Q8NFQ8). Description: small molecules binding lysate-expressed LULL1 – cell lysate, human LULL1 lysate, 635/667 nm fluorescence, primary screen (AID 1092).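 Further: probe is lysate of COS7 cells overexpressing human LULL1; score merges per-feature 667 nm fluorescence with signal-to-noise.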 The settings on record: small-molecule microarray, hLULL1 lysate binding, 635 nm fluorescence; higher = more signal.
Test [16] is described as follows: optical density change of DRC41 E. coli – strain DRC41, OD650, 24 h, E. coli filamentation project, primary screen (AID 1093).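 Further: MC1000 strain lacking acrAB efflux and sulA so SOS filamentation is blocked; test concentration not given here.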 The settings on record: E. coli DRC41 growth, higher = more signal, called active from +8 up or from −8 down.
Test [17] is described as follows: probe aLefty2 binding to arrayed compounds – biochemical, biotinylated probe, 635/667 nm fluorescence, primary screen (AID 1094).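 Further: score merges spot fluorescence near 667 nm with spot signal-to-noise ratio.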 The settings on record: small-molecule microarray, higher = more signal.
Test [18] has as its system Noggin (protein binding on small-molecule microarray). Description: small molecules binding Noggin protein – biochemical, 635/667 nm fluorescence, primary screen (AID 1095).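 Further: score merges 667 nm feature fluorescence with signal to noise over triplicate slides.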 The settings on record: 635 nm fluorescence, higher = more signal.
Test [19] addresses Neurogenic locus notch homolog protein 3 (Homo sapiens) (UniProt Q9UM47). Description: small molecules binding NOTCH3 protein – biochemical, 635/667 nm fluorescence, primary screen (AID 1096). The settings on record: small-molecule microarray, 635 nm fluorescence, higher = more signal.
A short description of test [20]: probe aEGFR binding to arrayed compounds – biochemical, biotinylated probe, 635/667 nm fluorescence, primary screen (AID 1097).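 Further: probe is a biotinylated anti-EGFR antibody binding compounds printed on slides; score combines fluorescence near 667 nm and signal to noise of each spot.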 The settings on record: small-molecule microarray, higher = more signal.

SMILES strings stand for the structures. Activity calls are given as the source filed them.

Sequence of Neurogenic locus notch homolog protein 3 (Homo sapiens) (Q9UM47 whole entry, looked up): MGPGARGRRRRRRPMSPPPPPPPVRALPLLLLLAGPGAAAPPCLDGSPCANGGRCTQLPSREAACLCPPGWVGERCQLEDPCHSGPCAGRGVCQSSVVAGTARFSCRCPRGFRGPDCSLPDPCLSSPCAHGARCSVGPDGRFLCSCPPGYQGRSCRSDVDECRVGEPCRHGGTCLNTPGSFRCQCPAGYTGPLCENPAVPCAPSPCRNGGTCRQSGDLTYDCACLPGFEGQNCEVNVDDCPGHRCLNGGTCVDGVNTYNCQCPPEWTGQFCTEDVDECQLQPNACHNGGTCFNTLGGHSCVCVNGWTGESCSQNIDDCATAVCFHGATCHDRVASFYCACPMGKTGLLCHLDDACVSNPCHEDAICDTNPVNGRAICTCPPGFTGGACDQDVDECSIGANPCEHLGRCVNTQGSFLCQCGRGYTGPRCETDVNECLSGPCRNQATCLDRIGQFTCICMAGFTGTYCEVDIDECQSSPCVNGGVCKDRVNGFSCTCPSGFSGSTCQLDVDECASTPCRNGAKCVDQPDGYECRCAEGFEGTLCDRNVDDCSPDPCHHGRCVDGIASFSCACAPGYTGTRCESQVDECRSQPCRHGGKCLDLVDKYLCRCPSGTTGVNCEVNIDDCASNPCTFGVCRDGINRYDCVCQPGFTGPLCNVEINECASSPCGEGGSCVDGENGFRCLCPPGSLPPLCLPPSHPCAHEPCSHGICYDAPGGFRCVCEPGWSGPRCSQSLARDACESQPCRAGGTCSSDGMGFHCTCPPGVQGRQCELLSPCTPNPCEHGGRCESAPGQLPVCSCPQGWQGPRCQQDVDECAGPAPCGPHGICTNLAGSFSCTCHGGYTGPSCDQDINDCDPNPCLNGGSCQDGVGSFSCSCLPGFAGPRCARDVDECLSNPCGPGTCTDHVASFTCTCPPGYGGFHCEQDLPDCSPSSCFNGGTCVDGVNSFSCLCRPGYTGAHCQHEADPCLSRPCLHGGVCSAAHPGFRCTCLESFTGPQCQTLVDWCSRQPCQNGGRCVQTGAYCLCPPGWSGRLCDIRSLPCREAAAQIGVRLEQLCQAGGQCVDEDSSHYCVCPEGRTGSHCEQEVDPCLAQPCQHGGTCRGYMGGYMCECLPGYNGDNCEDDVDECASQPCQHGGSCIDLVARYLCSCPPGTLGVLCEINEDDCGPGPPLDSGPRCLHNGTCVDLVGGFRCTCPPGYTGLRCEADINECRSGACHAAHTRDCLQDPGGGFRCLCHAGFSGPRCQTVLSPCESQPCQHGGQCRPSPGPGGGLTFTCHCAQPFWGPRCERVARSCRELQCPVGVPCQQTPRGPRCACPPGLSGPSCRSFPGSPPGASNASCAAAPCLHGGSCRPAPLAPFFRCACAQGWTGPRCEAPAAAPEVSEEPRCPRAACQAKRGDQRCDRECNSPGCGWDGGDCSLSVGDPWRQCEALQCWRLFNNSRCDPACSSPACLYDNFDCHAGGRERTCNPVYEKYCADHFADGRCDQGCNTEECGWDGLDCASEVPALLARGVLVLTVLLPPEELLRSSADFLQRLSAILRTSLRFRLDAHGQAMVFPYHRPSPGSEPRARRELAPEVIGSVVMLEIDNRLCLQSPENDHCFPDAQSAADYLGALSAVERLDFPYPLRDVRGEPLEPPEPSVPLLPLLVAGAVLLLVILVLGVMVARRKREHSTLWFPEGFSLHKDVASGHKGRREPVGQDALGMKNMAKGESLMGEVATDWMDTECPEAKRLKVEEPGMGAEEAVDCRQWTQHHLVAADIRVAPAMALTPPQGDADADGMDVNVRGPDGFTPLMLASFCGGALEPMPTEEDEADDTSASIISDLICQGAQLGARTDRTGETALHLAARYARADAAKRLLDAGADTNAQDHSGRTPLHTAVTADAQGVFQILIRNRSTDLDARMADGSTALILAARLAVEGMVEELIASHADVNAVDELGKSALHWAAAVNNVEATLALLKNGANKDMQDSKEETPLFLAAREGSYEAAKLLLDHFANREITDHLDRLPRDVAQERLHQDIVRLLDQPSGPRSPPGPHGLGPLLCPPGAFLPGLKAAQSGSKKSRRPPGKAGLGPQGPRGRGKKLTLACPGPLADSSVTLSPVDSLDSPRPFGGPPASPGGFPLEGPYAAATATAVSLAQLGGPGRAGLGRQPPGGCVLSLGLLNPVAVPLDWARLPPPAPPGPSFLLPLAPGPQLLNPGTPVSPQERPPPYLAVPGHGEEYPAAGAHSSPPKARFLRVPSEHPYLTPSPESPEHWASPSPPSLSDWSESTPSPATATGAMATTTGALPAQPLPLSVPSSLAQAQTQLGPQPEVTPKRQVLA
Sequence of Neurogenic locus notch homolog protein 2 (Homo sapiens) (Q04721 whole entry, looked up, canonical isoform): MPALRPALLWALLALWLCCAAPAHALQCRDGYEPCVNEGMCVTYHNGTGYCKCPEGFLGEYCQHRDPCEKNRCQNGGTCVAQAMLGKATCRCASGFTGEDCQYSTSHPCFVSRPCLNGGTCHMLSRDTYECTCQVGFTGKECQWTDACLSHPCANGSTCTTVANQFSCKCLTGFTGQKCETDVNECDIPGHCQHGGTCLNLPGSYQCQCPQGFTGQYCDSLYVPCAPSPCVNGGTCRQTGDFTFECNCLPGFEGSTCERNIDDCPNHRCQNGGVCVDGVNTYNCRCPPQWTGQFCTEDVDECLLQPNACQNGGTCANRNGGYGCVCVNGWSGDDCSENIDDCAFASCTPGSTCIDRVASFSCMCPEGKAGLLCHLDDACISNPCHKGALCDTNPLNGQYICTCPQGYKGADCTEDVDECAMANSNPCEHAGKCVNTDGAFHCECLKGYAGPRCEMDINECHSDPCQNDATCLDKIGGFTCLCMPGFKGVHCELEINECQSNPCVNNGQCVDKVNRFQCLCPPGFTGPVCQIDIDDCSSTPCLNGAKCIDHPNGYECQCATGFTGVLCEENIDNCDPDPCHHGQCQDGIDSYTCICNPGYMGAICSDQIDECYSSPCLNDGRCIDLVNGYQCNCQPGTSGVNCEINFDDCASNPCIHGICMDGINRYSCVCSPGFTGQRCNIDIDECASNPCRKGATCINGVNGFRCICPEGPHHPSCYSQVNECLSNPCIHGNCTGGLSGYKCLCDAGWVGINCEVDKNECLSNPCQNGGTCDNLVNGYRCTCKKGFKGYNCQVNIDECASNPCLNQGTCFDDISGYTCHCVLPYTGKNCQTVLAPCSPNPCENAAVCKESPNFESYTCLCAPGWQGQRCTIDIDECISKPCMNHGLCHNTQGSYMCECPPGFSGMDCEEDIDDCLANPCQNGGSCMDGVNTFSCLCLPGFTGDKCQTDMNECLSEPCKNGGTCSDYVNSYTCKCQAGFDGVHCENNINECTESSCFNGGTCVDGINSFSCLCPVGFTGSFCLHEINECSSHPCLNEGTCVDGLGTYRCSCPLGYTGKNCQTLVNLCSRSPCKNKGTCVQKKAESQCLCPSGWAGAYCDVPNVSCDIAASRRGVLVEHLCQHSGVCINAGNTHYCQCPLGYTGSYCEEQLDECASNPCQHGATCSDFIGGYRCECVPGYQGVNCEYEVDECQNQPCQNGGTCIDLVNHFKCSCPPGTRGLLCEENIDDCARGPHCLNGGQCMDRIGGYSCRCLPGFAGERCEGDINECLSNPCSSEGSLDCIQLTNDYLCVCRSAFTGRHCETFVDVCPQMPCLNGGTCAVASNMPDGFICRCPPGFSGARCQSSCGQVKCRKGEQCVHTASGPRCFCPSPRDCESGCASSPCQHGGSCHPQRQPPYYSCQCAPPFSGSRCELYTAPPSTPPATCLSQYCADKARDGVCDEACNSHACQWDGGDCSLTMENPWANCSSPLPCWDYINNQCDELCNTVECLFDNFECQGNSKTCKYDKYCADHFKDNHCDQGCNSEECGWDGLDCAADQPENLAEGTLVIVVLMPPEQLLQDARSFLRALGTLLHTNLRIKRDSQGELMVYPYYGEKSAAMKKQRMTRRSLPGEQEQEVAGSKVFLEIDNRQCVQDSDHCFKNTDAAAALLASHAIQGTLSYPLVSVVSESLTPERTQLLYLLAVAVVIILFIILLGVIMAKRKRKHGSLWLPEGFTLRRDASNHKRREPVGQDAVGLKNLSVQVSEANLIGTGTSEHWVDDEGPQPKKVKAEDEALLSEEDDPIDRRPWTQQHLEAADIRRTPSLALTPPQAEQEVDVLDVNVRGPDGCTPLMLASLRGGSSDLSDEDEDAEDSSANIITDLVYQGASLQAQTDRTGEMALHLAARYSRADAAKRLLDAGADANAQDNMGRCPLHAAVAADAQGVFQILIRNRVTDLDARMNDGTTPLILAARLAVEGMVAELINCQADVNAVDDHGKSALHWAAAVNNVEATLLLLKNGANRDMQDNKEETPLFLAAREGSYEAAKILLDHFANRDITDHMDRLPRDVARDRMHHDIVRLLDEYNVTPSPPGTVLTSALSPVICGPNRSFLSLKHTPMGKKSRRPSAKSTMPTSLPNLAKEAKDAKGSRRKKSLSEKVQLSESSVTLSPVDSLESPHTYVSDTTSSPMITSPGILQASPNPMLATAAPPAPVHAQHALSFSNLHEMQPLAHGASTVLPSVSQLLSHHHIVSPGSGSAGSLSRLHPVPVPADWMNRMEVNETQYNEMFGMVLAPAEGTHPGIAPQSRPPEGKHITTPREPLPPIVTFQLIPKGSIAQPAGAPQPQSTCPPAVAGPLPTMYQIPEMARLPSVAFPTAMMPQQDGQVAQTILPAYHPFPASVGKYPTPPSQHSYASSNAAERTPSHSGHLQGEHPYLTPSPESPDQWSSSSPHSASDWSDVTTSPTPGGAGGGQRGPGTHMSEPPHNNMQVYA

For the molecule `CCN1C(=O)[C@H]2[C@H]3[C@H](O)[C@H](O)CC(=NOC(C)CN4CCCc5nc(C)c(C)cc54)[C@@H]3CC[C@H]2C1=O` (stereo not given in full), the composite z-score is -0.342 in test [1]; 0.564 in [2]; -0.0468 in test [3]; 0.49 in [4]; 0.724 in test [5]; -0.0318 in test [6]. The composite z-score was determined as 0.963 in [7]; 0.372 in test [9]; 0.0596 in test [10]; 1.46 in [11]; 0.404 in [15]; 0.0416 in [17]. Besides, the composite z-score in [18] was 1.16; in test [19], 0.597; in [20] it was 0.012. The z-score in test [8] was -0.266 (inactive); in test [12], -0.0428 (inactive); in test [13], 1.19 (inactive); in test [14] it was 0.385 (inactive); in test [16], 1.32 (inactive).

In the case of `COC(=O)[C@@H]1CC[C@H](C)[C@@H](c2ccc(Br)cc2)N1C[C@H](O)CN=[N+]=[N-]`, the composite z-score in [1] was -0.0566; in test [2] it was 0.143; in test [3], -0.0925; in test [4] it was 0.171; in [5] it was -0.0324; in test [6], 0.374. The composite z-score is -0.0594 in test [7]; -0.193 in test [9]; 0.478 in [10]; -0.164 in [11]; 0.512 in test [15]; -0.181 in test [17]. For the same molecule, the composite z-score in test [18] was -0.133; in test [19] it was -0.0269; in [20], -0.139. Also, the z-score in [8] was 0.348 (inactive); in test [12], -0.209 (inactive); in [13], -4.62 (inactive); in test [14], -2.03 (inactive); in test [16], 0.449 (inactive).

Regarding `COC(=O)CC=C[C@@H](C)[C@@H](C=NOC[C@@H](C)[C@H](OCc1ccccc1)C(C)C)NS(=O)(=O)c1ccc(C)cc1`, the composite z-score was -0.433 in test [1]; 0.142 in test [2]; -0.0633 in test [3]; -0.0494 in test [4]; -0.801 in [5]; -0.267 in [6]. Further, the composite z-score in test [7] is -0.332; in [9], -0.0646; in [10], -0.0003; in [11], 0.123; in [15], 0.0335; in [17], -0.27. Moreover, the composite z-score in [18] is 0.452; in test [19], -1.44; in [20], -0.142. Also, the z-score in test [8] is 0.539 (inactive); in test [12], -0.161 (inactive); in test [13], 1.53 (inactive); in [14], 0.227 (inactive); in test [16] it was -1.42 (inactive).

With `CO[C@@H]1C=CCC(=O)N[C@@H](C)C(=O)OC[C@@H](OC)[C@H](C)C=CCC(=O)OC[C@H]1C`, the composite z-score was -0.596 in [1]; 2.23 in [2]; -0.116 in test [3]; -0.631 in test [4]; -0.88 in [5]; -0.503 in [6]. Besides, the composite z-score is 0.233 in [7]; -0.045 in [9]; 0.0373 in test [10]; 1.37 in test [11]; -1.33 in [15]; -0.124 in [17]. For the same molecule, the composite z-score was 1.89 in test [18], 0.312 in test [19] and -0.0357 in test [20]. Besides, the z-score in test [8] is -0.163 (inactive); in [12], -0.563 (inactive); in [13], -0.832 (inactive); in [14], -0.333 (inactive); in [16], 0.615 (inactive).

With `C#CCCCON=C1C[C@@H](O)[C@@H](O)[C@@H]2[C@@H]3C(=O)N(C[C@@H]4CCCO4)C(=O)[C@@H]3CC[C@@H]12`, the composite z-score is -0.499 in test [1]; 0.153 in test [2]; -0.0909 in test [3]; 0.691 in test [4]; 0.922 in test [5]; 0.404 in [6]. Also, the composite z-score was 0.275 in test [7]; -0.0371 in test [9]; 0.0373 in test [10]; 0.345 in [11]; 0.379 in test [15]; -0.119 in [17]. The results for the composite z-score in [18], in test [19] and in test [20] were 0.595, 0.752 and -0.0436, respectively. Also, the z-score in test [8] is 0.737 (inactive); in [12] it was -0.281 (inactive); in test [13] it was 0.504 (inactive); in test [14], -0.747 (inactive); in test [16] it was 0.133 (inactive).
